Screens: PubChem, National Center for Advancing Translational Sciences (NCATS)
Shown are actives, neighbours in structure and some others; about 12% of the full set was active somewhere.
HCV inh: qHTS Assay for Inhibitors of Hepatitis C Virus (HCV); Huh7.5.1 HCVcc-Cre infection, luciferase reporter, 44 h; Potency, µM (series often up to 41.8 µM), most hits filed as inhibitors; actives 3.4% (n = 340,000)
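Cells (1,000/well) were plated 4 h before compound, then infected with HCVcc-Cre virus (~0.5 moi). After 44 h further culture, infection was read as luciferase luminescence following a 15 min substrate incubation at room temperature.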
AMA1-RON2 inh: qHTS for Inhibitors of AMA1-RON; Towards Development of Antimalarial Drug Lead: Primary Screen | Plasmodium falciparum AMA1 (3D7) - RON2 peptide interaction | AlphaScreen AMA1-biotinylated RON2 peptide binding | Potency, µM (highest dose often 58.2 µM), actives largely listed as inhibitors | actives 0.2% (n = 360,000) | AID 720542, 2013; also: nearly all actives have a fitted effect of over 45% in size
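AMA1 (3D7) with his tag at 25 nM final met compounds first, then biotinylated RON2 peptide at 25 nM; detection used donor plus acceptor beads, 10 µg/mL apiece, read by AlphaScreen after 30 min at room temperature.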
SARS PLP yeast: qHTS of Yeast-based Assay for SARS-CoV PLP; AID 485353, 2010; actives 0.19% (n = 330,000); S. cerevisiae expressing SARS-CoV PLpro, growth rescue; Potency, µM (highest dose often 32.9 µM), usual class: activators; calls by dose curve; also: nearly all actives have a fitted effect of over 55% in size
Pf growth 96h: Primary qHTS for delayed death inhibitors of the malarial parasite plastid, 96 hour incubation. P. falciparum luciferase reporter growth, 96 h. Potency, µM (top dose mostly 28.7 µM), usual class: inhibitors. actives 6.9% (n = 320,000). AID 504834, 2011
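P. falciparum expressing integrated firefly luciferase grown in erythrocytes (2% hematocrit, 0.05% parasitemia final) with compounds for 96 hours at 37 C, 5% CO2. Growth inhibition read as loss of luminescence after adding luciferase detection reagent.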
Pf growth 48h: Primary qHTS for delayed death inhibitors of the malarial parasite plastid, 48 hour incubation; Potency, µM (doses to about 28.7 µM), usual class: inhibitors; actives 5.9% (n = 310,000); AID 504832, 2011; P. falciparum luciferase growth in erythrocytes, 48 h
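First compound was added to culture medium, then infected red cells at 0.1% parasitemia and 2% hematocrit (final). After incubation at 37 C under 5% CO2, luciferase detection reagent was dispensed and light output recorded.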
NS1 function inh: qHTS Assay for Inhibitors of Influenza NS1 Protein Function. Potency, µM (top dose mostly 46.1 µM). actives 0.4% (n = 270,000); calls by dose curve; also: actives are rising curves; nearly all actives have a fitted effect of over 50% in size
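In this qHTS, NS1 from influenza A is expressed in budding yeast, where it slows growth. Cells are switched from glucose to 2% galactose medium (pH 6.0, -URA), treated with compound, and growth recovery is read at OD600.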
Hits are given with their value; i = inactive; ? = inconclusive; nt = no result given; [ ] = remark or other dose. Unless noted, calls follow the shape of the dose curve; as a rule, active = well fitted curve in the direction sought with a large enough effect; inconclusive = small, poorly fitted or top-dose-only effect, or another doubt; inactive = no such curve, though single readings can be large; an effect the other way counts as inactive or inconclusive.

SMILES	HCV inh	AMA1-RON2 inh	SARS PLP yeast	Pf growth 96h	Pf growth 48h	NS1 function inh
Cc1ccc(-c2nc(CS(=O)(=O)CC(=O)Nc3cc(F)ccc3F)c(C)o2)cc1	?	i	i	?	i	i
N#Cc1ccc(-c2ccc(OCC(=O)Nc3cccnc3)cc2)cc1	?	i	i	i	i	i
Cc1cc(C(=O)COc2ccc(F)cc2Br)c(C)n1C1CC1	?	i	i	10µM	?	nt
COC(=O)c1c(NC(=O)CN2C(=O)C(=O)N(C(C)C)C2=O)sc(C)c1C	i	i	i	i	?	nt
O=C(CN(C1CCCCC1)S(=O)(=O)c1ccccc1)N1CCCC1	i	i	i	i	i	i
CCC1CCCCN1CCN1C(=O)C2C(C(=O)Nc3ccc(OC)cc3)C3C=CC2(O3)C1C(=O)NC1CCCCC1 (centres undefined)	i	i	i	i	?	i
Cc1ccc(Cn2c(=N)c(S(=O)(=O)c3ccc(Br)cc3)cc3c(=O)n4ccccc4nc32)cc1	i	i	i	i	i	i
Cc1ccc2nc(-c3ccccn3)cc(C(=O)Nc3ccc(S(=O)(=O)N4CCOCC4)cc3)c2c1	?	i	i	i	13µM	i
Cc1nn(Cc2ccccc2)c(Cl)c1/C=N/NC(=O)CNc1cccc(C(F)(F)F)c1	?	i	i	12µM	?	i
CCC1(c2ccccc2)NC(=O)N(CC(=O)Nc2ccc(N3CCCC3)cc2C)C1=O (centres undefined)	?	i	i	i	?	nt
NS(=O)(=O)c1ccc(N=Cc2c(O)n(-c3nccs3)c(=O)c3ccccc23)cc1	i	i	i	?	4.65µM	i
Oc1ccc(Cl)cc1CNCc1ccc(F)c(F)c1	i	i	i	5.22µM	3.29µM	nt
O=C(NCCN1CCCC1)c1cc(-c2ccncc2)nc2ccc(S(=O)(=O)N3CCOCC3)cc12	i	i	i	?	12µM	i
O=C(/C=C/c1ccc(Cl)cc1Cl)NCc1ccncc1	i	i	i	12µM	?	i
CN(C)c1ccc(C2C=C(c3ccc(Cl)cc3OC(F)F)Nc3ncnn32)cc1 (centres undefined)	10µM	i	i	i	?	i
N=C1C(c2ccccc2)=C(O)CN1c1cccc(S(N)(=O)=O)c1	i	i	i	i	i	i
Cc1nn(Cc2ccc(Cl)c(Cl)c2)c(C)c1NC(=O)c1sc2ccccc2c1Cl	22.4µM	i	i	i[5.75 µM]	i	i
COc1cccc(N2CCN(C(=O)CN(C)S(=O)(=O)c3ccc4c(c3)c(=O)n(C)c(=O)n4C)CC2)c1	i	i	i	?	?	nt
COc1ccc(C(=O)CC(=O)C(=O)Nc2ccc(C)c(Cl)c2)cc1	i	i	i	i	nt	i
C/C(=N\Nc1nc2ccccc2[nH]1)c1cc2ccccc2o1	?	i	i	?	i	i
CC1CCCC(NC(=O)CCS(=O)(=O)c2cc3c(cc2Cl)NC(=O)CO3)C1C (centres undefined)	i	i	i	i	i	i
COc1ccc2nc(C)cc(SCC(=O)N/N=C/c3ccc(O)c(O)c3)c2c1	?	i	i	i	i	nt
COc1ccc(C2c3[nH]c4ccccc4c3C[C@H]3C(=O)N(C4CCN(Cc5ccccc5)CC4)CC(=O)N23)cc1OC (some centres undefined)	?	i	i	1.5µM	1.5µM	i
Nc1nc2ccccc2n1/N=C/c1ccc([N+](=O)[O-])s1	3.55µM	i	i	1.47µM	?	i
C=CCc1cccc(/C=N/NC(=O)C(C)Nc2cccc(C)c2)c1O (centres undefined)	?	i	?	i	13µM	i
SMILES	HCV inh	AMA1-RON2 inh	SARS PLP yeast	Pf growth 96h	Pf growth 48h	NS1 function inh
O=C(N/N=C/c1ccncc1)c1sc2ccccc2c1Cl	i	i	i	?	i	i
CCC(C)Sc1ccc(-c2nc3ccc(Cl)cn3c2NCc2ccccc2)cc1 (centres undefined)	i	i	i	nt	nt	nt
Cc1ccc(C)c(OCc2nc3ccc(S(=O)(=O)Nc4c(C)n(C)n(-c5ccccc5)c4=O)cc3[nH]2)c1	i	i	i	5.22µM	11.7µM	nt
NC(=O)N/N=C/c1ccc(-c2cccc(C(F)(F)F)c2)o1	i	i	i	i	i	nt
CCSCCOC(=O)C1=C(C)N(C)C(=O)NC1c1ccc2c(c1)OCO2 (centres undefined)	i	i	i	i	i	i
CC(C)(C)OC(=O)N1CCC(C(=O)Nc2ccc3c(c2)CCC3)CC1	i	i	i	i	i	nt
O=C(COc1ccc(S(=O)(=O)N2CCOCC2)cc1)Nc1ccc(Cl)c(C(F)(F)F)c1	?	i	i	i	9.28µM	i
COc1ccccc1N1C(C)=CC(=C(C#N)c2nc3ccccc3s2)C=C1C	?	i	i	?	9.28µM	i
Cc1ccccc1-n1nnnc1SCC(=O)NC1CC1	i	i	i	nt	nt	nt
O=C(NNC(=O)C12CC3CC(CC(C3)C1)C2)c1cnccn1	i	i	?	?	?	i
Cc1ccc(C(=O)NCc2ccco2)c(C)c1	i	i	i	11.7µM	i	i
c1ccc2c(c1)Sc1ccccc1N2CC1CN2CCC1CC2 (centres undefined)	i	i	i	13.1µM	11.7µM	i
COc1ccc(N=C2S/C(=C\c3ccc(OC(C)C(=O)O)c(OC)c3)C(=O)N2CCc2c[nH]c3ccccc23)cc1 (centres undefined)	?	i	i	1.7µM	?	i
CCOC(=O)CCCCC(=O)c1[nH]c(=O)[nH]c1Cn1cnc2ccccc21	i	38µM	i	nt	i	i
O=C(O)CCCC/C=C(\c1ccccc1)c1cccnc1	nt	nt	nt	1.69µM	i	nt
Cc1ncc(CO)c(/C=N/NC(=S)Nc2ccc(Cl)c(Cl)c2)c1O	14.1µM	i	i	?	?	i
O=C(CN(Cc1ccc(Cl)cc1)S(=O)(=O)c1ccccc1)NCC1CCCO1 (centres undefined)	i	i	i	i	?	i
CN1CCN(C(c2ccc(Br)cc2)c2cc(Cl)c3cccnc3c2O)CC1 (centres undefined)	7.9µM	i	nt	7.4µM	12µM	i
COc1ccccc1NC(=O)COc1ccc(C(=O)NCc2ccccc2)cc1OC	?	i	i	?	13.1µM	nt
CCCCN1CC[C@H]2C=CC[C@@H](C(=O)N3CCOCC3)[C@H]2C1=O	0.56µM	i	nt	nt	nt	nt
COC(=O)C1=C(c2ccc(F)cc2OCc2ccccc2)C[C@@H]2CC[C@H]1N2C(=O)NCc1ccc(C)cc1	?	i	i	?	9.3µM	nt
